Compounds without any hit were thinned out: in the full panel of roughly 83,000, 20% have a hit.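 Results are percent growth after 48 hours of single-concentration exposure. 100 means growth as in untreated cells, lower positive values show inhibition; negative values down to -100 show cell death.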 Activity calls are given as the source filed them. How the source made its calls: active means growth percent below 10; inactive means the rest.
Assays:
Assay in all cases: NCI-60 one-dose screen, 48 h (100 = growth as untreated, 0 = no growth, -100 = all killed)
Conditions in all cases: 10 µM unless noted
NCI-H226 lung = tested on: NCI-H226 lung
NCI-H322M lung = tested on: NCI-H322M lung
HOP-62 NSCLC = tested on: HOP-62 NSCLC
NCI-H460 lung = tested on: NCI-H460 lung
HOP-92 NSCLC = tested on: HOP-92 NSCLC
NCI-H522 lung = tested on: NCI-H522 lung
A549/ATCC NSCLC = tested on: A549/ATCC NSCLC
786-0 renal = tested on: 786-0 renal
COLO 205 colon = tested on: COLO 205 colon

Measured: growth

CCOC(=O)C1=C(C)C(Cl)=N/C1=C\c1[nH]c(Cl)c(C)c1C(=O)OCC
inactive: NCI-H226 lung 65.1% | NCI-H322M lung 100% | HOP-62 NSCLC 96.5% | NCI-H460 lung 108% | HOP-92 NSCLC 87.8% | NCI-H522 lung 77.5% | A549/ATCC NSCLC 78% | 786-0 renal 97.7% | COLO 205 colon 107%

O=C(Cc1ccccc1)Nc1cccc(N=Cc2ccccc2O)c1
inactive: NCI-H226 lung 104% | NCI-H322M lung 108% | HOP-62 NSCLC 115% | NCI-H460 lung 107% | HOP-92 NSCLC 88.1% | NCI-H522 lung 91.1% | A549/ATCC NSCLC 99.3% | 786-0 renal 104% | COLO 205 colon 111%

CC1=C(CCC(C)NCc2ccc(OCCCN3CCCCC3)cc2)C(C)(C)CCC1 (configuration not stated)
active: NCI-H226 lung -32.7% | NCI-H322M lung -40.5% | HOP-62 NSCLC -67.6% | NCI-H460 lung -77% | HOP-92 NSCLC -83% | NCI-H522 lung -79.4% | A549/ATCC NSCLC -64.2% | 786-0 renal -85.6% | COLO 205 colon -70.9%

CNC1=CC(=O)c2c(C(=O)OC)c(C)[n+]([O-])c(C)c2C1=O
inactive: NCI-H226 lung 82.1% | NCI-H322M lung 71.9% | HOP-62 NSCLC 97.9% | NCI-H460 lung 28.2% | HOP-92 NSCLC 106% | NCI-H522 lung 23.3% | A549/ATCC NSCLC 55.3% | 786-0 renal 97.9%
active: COLO 205 colon 8.07%

CC1(C)CC[C@]2(C(=O)N[C@H](CO)Cc3ccccc3)CC[C@]3(C)C(=CC[C@@H]4[C@@]5(C)CCCNC(C)(C)[C@@H]5CC[C@]43C)[C@@H]2C1
inactive: NCI-H226 lung 91.1% | NCI-H322M lung 95.3% | HOP-62 NSCLC 89% | NCI-H460 lung 78.3% | HOP-92 NSCLC 26.4% | NCI-H522 lung 96.8% | A549/ATCC NSCLC 89.8% | 786-0 renal 65.5% | COLO 205 colon 77.8%

CCN1CCN(CC(=O)Nc2ccc(-c3cn4c(n3)sc3cc(Oc5ccnc(C(=O)NC)c5)ccc34)cc2)CC1
inactive: NCI-H226 lung 105% | NCI-H322M lung 75.9% | HOP-62 NSCLC 66.1% | NCI-H460 lung 48.7% | HOP-92 NSCLC 54.6% | NCI-H522 lung 83.7% | A549/ATCC NSCLC 78.2% | 786-0 renal 75.3% | COLO 205 colon 51.8%

N=C(N)c1ccc(-c2ccc(-c3ccccc3)s2)cc1
active: NCI-H460 lung -16.6% | NCI-H522 lung -26.5% | COLO 205 colon -42.9%
inactive: NCI-H226 lung 103% | NCI-H322M lung 49.2% | HOP-62 NSCLC 74.6% | HOP-92 NSCLC 73.2% | A549/ATCC NSCLC 60.1% | 786-0 renal 78.8%

COc1ccc(Oc2nc(Nc3ccc(N4CCOCC4)cc3)ncc2NC(=O)Nc2cc(OC)cc(OC)c2)cc1
active: NCI-H460 lung -36.5% | HOP-92 NSCLC -11.5% | NCI-H522 lung 4.69% | A549/ATCC NSCLC 2.22% | COLO 205 colon -54.8%
inactive: NCI-H226 lung 32.7% | NCI-H322M lung 23.3% | HOP-62 NSCLC 48.2% | 786-0 renal 22.5%

CCN1CCN(CCNc2nccc(-c3c(-c4ccc(F)c(OC)c4)nc4sccn34)n2)S1(=O)=O
inactive: NCI-H226 lung 109% | NCI-H322M lung 83.4% | HOP-62 NSCLC 87.7% | NCI-H460 lung 56.1% | HOP-92 NSCLC 54.4% | NCI-H522 lung 63% | 786-0 renal 102%

O=C(Nc1cc(Cl)ccc1O)c1cccc(Nc2ccnc(C(F)(F)F)c2)c1
inactive: NCI-H226 lung 54.2% | NCI-H322M lung 59.1% | HOP-62 NSCLC 64.8% | NCI-H460 lung 30.5% | HOP-92 NSCLC 53.6% | NCI-H522 lung 30.6% | A549/ATCC NSCLC 37.1% | 786-0 renal 49.3% | COLO 205 colon 90.9%

O=C(CC(=O)Nc1cccc(C(=O)O)c1)Nc1cccc(C(=O)O)c1
inactive: NCI-H226 lung 112% | NCI-H322M lung 105% | HOP-62 NSCLC 88.3% | NCI-H460 lung 100% | HOP-92 NSCLC 99.7% | NCI-H522 lung 78% | A549/ATCC NSCLC 85.8% | 786-0 renal 98% | COLO 205 colon 100%

Cc1nc2c(c(=O)[nH]1)C(c1ccccc1)c1ccc3ccccc3c1O2 (configuration not stated)
active: NCI-H522 lung -31.4%
inactive: NCI-H226 lung 62.5% | NCI-H322M lung 59.1% | HOP-62 NSCLC 20.2% | NCI-H460 lung 20.5% | HOP-92 NSCLC 24.7% | A549/ATCC NSCLC 40.2% | 786-0 renal 25% | COLO 205 colon 72.9%

CCN1CCN(c2cc(C)nc(N(CCNc3ccnc4cc(Cl)ccc34)Cc3ccc4c(c3)OCO4)n2)CC1
inactive: NCI-H226 lung 47.7% | NCI-H322M lung 28.3% | HOP-92 NSCLC 44.6%
active: NCI-H460 lung 8.38% | NCI-H522 lung -81.7% | A549/ATCC NSCLC 2.91% | 786-0 renal -76.8% | COLO 205 colon -89.5%

CCN1C(=O)N(CC)C2C1NC(=S)N2/N=C/c1ccc(C(F)(F)F)cc1 (configuration not stated)
inactive: NCI-H226 lung 74.2% | NCI-H322M lung 82.5% | HOP-62 NSCLC 71.2% | NCI-H460 lung 75.6% | HOP-92 NSCLC 50.6% | NCI-H522 lung 48.2% | A549/ATCC NSCLC 39.8% | 786-0 renal 79.7% | COLO 205 colon 80.7%

c1nc2ccc(-c3cc4ccc5[nH]ncc5c4c4c3CCCC4)cc2[nH]1
inactive: NCI-H226 lung 57.1% | NCI-H322M lung 41% | NCI-H460 lung 63.1% | HOP-92 NSCLC 66% | NCI-H522 lung 37.5% | A549/ATCC NSCLC 65.1% | 786-0 renal 43.6% | COLO 205 colon 52.2%

c1ccc2c(c1)CCCc1nnc3nc4ccccc4n3c1-2
active: HOP-92 NSCLC -2.09%
inactive: NCI-H226 lung 51.2% | NCI-H322M lung 48.2% | HOP-62 NSCLC 34.8% | NCI-H460 lung 25.8% | NCI-H522 lung 55.6% | A549/ATCC NSCLC 29.9% | 786-0 renal 34.2% | COLO 205 colon 12%

CC(=O)c1sc2sc(C(C)=O)c(C)c2c1C
inactive: NCI-H226 lung 42.5% | NCI-H322M lung 99% | HOP-62 NSCLC 80.3% | NCI-H460 lung 97.9% | HOP-92 NSCLC 91.1% | NCI-H522 lung 76.6% | A549/ATCC NSCLC 74.8% | 786-0 renal 89.2% | COLO 205 colon 114%

Cc1c2cccnc2c(C)c2c1c1cc(CO)ccc1n2C
active: NCI-H226 lung -33.4% | NCI-H460 lung 0.162%
inactive: NCI-H322M lung 26.8% | HOP-62 NSCLC 30.5% | HOP-92 NSCLC 32.9% | NCI-H522 lung 30.3% | A549/ATCC NSCLC 20.9% | 786-0 renal 22.6% | COLO 205 colon 19.1%

CC(C)(C)n1cc(-c2ccnc(NCCCNS(=O)(=O)c3ccc(C(F)(F)F)cc3)c2)c(-c2cccc(F)c2)n1
inactive: NCI-H226 lung 91.1% | NCI-H322M lung 103% | HOP-62 NSCLC 92.7% | NCI-H460 lung 76.7% | HOP-92 NSCLC 90.1% | NCI-H522 lung 73.7% | A549/ATCC NSCLC 64.1% | 786-0 renal 88.3% | COLO 205 colon 76.9%
